Most compounds without a hit are left out; they make up all but 1.6% or so of the library.
KCNQ2 enhance = KCNQ2 (rat) channel potentiation. B-score at 10 µM. CHO-K1 KCNQ2, FluxOR thallium flux fluorescence; active compounds read high. 310,000 tested, 0.54% active. AID 2239;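 active = fluorescence ratio B-score at least 3 SD of library B-scores, with initial fluorescence B-score within 3 of them, cut at about 5.3 in these data; same plate scores as AID 2156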;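 also: B-score of peak minus minimum over baseline fluorescence ratio after K+ and Tl+ stimulus; positive B-score means potentiation of KCNQ2 with more thallium influx and brighter signal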
Target sequence (O88943 whole entry, looked up): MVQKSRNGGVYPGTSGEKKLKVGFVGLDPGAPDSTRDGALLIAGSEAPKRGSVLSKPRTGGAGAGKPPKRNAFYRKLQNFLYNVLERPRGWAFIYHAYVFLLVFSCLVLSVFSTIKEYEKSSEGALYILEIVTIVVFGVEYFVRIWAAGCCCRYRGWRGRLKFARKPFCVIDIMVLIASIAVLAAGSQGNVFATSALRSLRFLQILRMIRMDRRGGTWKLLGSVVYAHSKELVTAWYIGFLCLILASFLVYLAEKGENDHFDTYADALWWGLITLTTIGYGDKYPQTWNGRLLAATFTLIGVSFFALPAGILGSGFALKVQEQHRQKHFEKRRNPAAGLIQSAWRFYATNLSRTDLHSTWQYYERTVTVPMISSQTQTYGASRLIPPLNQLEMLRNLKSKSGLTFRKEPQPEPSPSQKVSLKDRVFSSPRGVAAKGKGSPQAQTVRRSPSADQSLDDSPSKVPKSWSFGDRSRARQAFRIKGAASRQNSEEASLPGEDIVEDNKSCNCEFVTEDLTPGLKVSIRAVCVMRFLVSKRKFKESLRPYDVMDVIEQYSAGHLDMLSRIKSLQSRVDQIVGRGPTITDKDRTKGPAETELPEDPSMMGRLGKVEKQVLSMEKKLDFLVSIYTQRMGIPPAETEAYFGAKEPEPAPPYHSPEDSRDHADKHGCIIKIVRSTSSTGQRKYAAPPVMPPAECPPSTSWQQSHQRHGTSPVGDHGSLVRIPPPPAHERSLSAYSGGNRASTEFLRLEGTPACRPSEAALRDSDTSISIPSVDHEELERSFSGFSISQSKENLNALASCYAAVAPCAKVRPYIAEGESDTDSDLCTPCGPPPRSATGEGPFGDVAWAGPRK
KCNQ2 block = KCNQ2 (rat) channel inhibition; O88943; CHO-K1 KCNQ2, FluxOR thallium flux, 20 min; active compounds read low; B-score at 10 µM; 310,000 tested, 1.1% active;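 active = fluorescence ratio B-score at most minus 3 library SDs, with starting brightness B-score within 2 library SDs, cut at about -5.5 in these data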
An asterisk follows results filed as active; i = inactive; . = no result shown.

SMILES | KCNQ2 enhance | KCNQ2 block
COc1ccc(C(=O)Nc2ccccc2N2CCN(C(=O)c3ccccc3)CC2)cc1Br | -7.2 | -7.2*
O=C(CSc1ccc2nnc(-c3cccnc3)n2n1)Nc1ccccc1C(F)(F)F | 0.23 | i
CCOC(=O)c1c(-n2c(C)cc(C=O)c2C)sc2c1CCCC2 | -6.1 | -6.1*
S=C(NCc1ccccc1)NC1CCCCC1 | 1.3 | i
C=CCn1c(N)cc(=O)nc1SC(C)C(=O)Nc1ccc(C(=O)OCC)cc1 (centres undefined) | 0.26 | i
COc1ccc(N2C(=O)CSC2c2ccccc2F)c(OC)c1 (centres undefined) | 0.05 | i
CCCCOC(=O)CSC1=C(C#N)C(c2ccccc2OCC)C(C#N)C(=O)N1 (centres undefined) | 7.1* | i
CC(C)CN1C(=O)/C(=C/c2ccco2)NC1=S | 1.6 | i
Cc1ccccc1CSc1ccc(-c2ccc3c(c2)OCO3)nn1 | -5.8 | -5.8*
COc1cccc(CNC(=O)N2CCN(c3ccccc3Cl)CC2)c1 | 0.46 | i
COc1ccc(-c2nn(-c3ccccc3)cc2C(=O)NC(=S)Nc2cc(Cl)ccc2Cl)cc1 | -7.7 | -7.7*
Cc1cc(=O)[nH]c(SCC(=O)N2CCCCC2)n1 | . | i
O=C(CN(Cc1ccccc1)S(=O)(=O)c1ccc(Br)cc1)NCc1ccco1 | -6.6 | -6.6*
O=P(c1ccccc1)(c1ccccc1)c1ccc(O)cc1 | 0.06 | i
Cc1cccc(OCc2nnc(SCC(=O)N3CCCC3)o2)c1 | . | i
O=S(=O)(/N=C(/Nc1ccccn1)c1ccccc1)c1ccc(F)cc1 | 0.92 | i
COc1ccc(NC(=O)N(C2CCCCC2)C(C)c2ccco2)c(OC)c1 (centres undefined) | -8.2 | -8.2*
Cc1c(C(=O)O)cccc1-c1ccc(/C=N/Nc2ccc(Br)cc2)o1 | 2.4 | i
COc1ccccc1N(CC(=O)NCCSCc1ccc(Cl)cc1)S(C)(=O)=O | 0.05 | i
OCCSc1nc2ccccc2n1CCOc1ccccc1 | . | i
N/C(=N\OC(=O)c1cccc2ccccc12)c1ccc(Br)cc1 | -5.6 | -5.6*
O=c1c2ccc(Cl)cc2[nH]c(=S)n1CCC1=CCCCC1 | 8.7* | i
CCCCOc1ccc(Cc2c(Cl)nc(SC)nc2N2CCOCC2)cc1 | . | i
O=c1c2cnn(-c3ccccc3)c2nc(-c2cccs2)n1-c1cccc(Cl)c1 | -7.5 | -7.5*
COc1cc(NC(=O)c2cc(-c3ccco3)on2)cc(OC)c1OC | 1.3 | i
SMILES | KCNQ2 enhance | KCNQ2 block
C=CCNCCOCCOc1ccc(Cl)cc1C(C)(C)C | . | i
CC(C)OP(=O)(OC(C)C)C(NC(=O)c1ccc(Br)cc1)c1ccccc1 (centres undefined) | -8 | -8*
COc1ccc(NC(=O)c2cn(-c3ccccc3)nc2-c2cc3ccccc3o2)cc1 | -6 | -6*
Cc1ccc(NC(=O)CCCC(=O)O)c(-c2nc3ccccc3[nH]c2=O)c1 | . | i
O=C(NNC1=C(C(=O)C(F)(F)F)CCC1)c1ccccc1O | 11* | i
c1coc(Cn2c(SCc3nc4ccccc4[nH]3)nnc2-c2cccs2)c1 | . | i
OCCN1CCN(Cc2cc(Cl)c3cccnc3c2O)CC1 | 1 | i
CCOc1ccc(S(=O)(=O)NCCC(=O)N2CCN(c3ccccc3O)CC2)cc1 | . | i
COCc1cc(C)nc(SCc2ccc([N+](=O)[O-])cc2)c1C#N | . | i
Cc1ccc(C(OC(=O)c2ccco2)C(=O)NC(C)(C)C)cc1 (centres undefined) | . | i
COc1cc(CN(C)C(C)C(=O)Nc2ccc([N+](=O)[O-])cc2Cl)ccc1OC(F)F (centres undefined) | . | i
Nc1ccccc1C(=O)NCC1(c2ccccc2)CCCC1 | . | i
CCOC(=O)C1(Cc2cccc(OC)c2)CCCN(C(=O)CCc2cccnc2)C1 (centres undefined) | . | i
CCc1ccc(S(=O)(=O)N2CCN(C(=O)C3CCN(C(C)=O)CC3)CC2)cc1 | 1.5 | i
COc1ccc(Oc2ccc(C(F)(F)F)cc2NC(=O)c2ccc(C)cc2)cc1 | -5.6 | -5.6*
CCNC(=O)CSc1nc2ccccc2c(=O)n1-c1cc(OC)ccc1OC | 0.02 | i
CCCCS(=O)CC(COc1ccc(Cl)cc1)OC(=O)c1ccccc1 (centres undefined) | -5.8 | -5.8*
CCOc1cc(N2CCOCC2)c(OCC)cc1NC(=O)COC(=O)c1ccccc1C | 0.04 | i
COc1cccc(-n2sc3c(c2=S)-c2cc(OC)ccc2NC3(C)C)c1 | . | i
O=C(CC1CCCCC1)Nc1ccccc1-c1ccccc1 | 6.5* | i
S=c1[nH]c(-c2ccc(Cl)cc2)cs1 | 19* | i
O=C(NNC1=C(C(=O)C(F)(F)F)CCC1)c1cccc(Cl)c1 | 4.8 | i
NS(=O)(=O)c1ccc(NC(=O)COC(=O)/C(=C/c2cccs2)c2cccs2)cc1 | . | i
CC(C)CC(COCc1cccc(C(F)(F)F)c1)N1CCN(C(=O)c2cccc(C(F)(F)F)c2)CCC1=O (centres undefined) | . | i
COc1ccccc1NC(=O)N(Cc1ccccc1)c1ccccn1 | . | i
SMILES | KCNQ2 enhance | KCNQ2 block
CCCS(=O)(=O)N1CCCC(C(=O)Oc2ccc(OC)cc2)C1 (centres undefined) | 0.4 | i
Cc1ccc(C)c(N2CCN(c3ncccc3[N+](=O)[O-])CC2)c1 | -6.6 | -6.6*
O=C(NCCc1ccco1)C(=O)NCC1CCCN1S(=O)(=O)c1ccccc1 (centres undefined) | . | i
Cc1cc(NC(=O)CCC(=O)N(c2ccccc2)C(C(=O)NC2CCCC2)c2ccccc2F)no1 (centres undefined) | 1.7 | i
O=c1c2ccccc2ncn1CCCCOc1ccc(Br)cc1 | . | i
CCN(Cc1ccccc1)C(=O)C1CCN(CC2CC=CCC2)CC1 (centres undefined) | . | i
Cc1ccccc1OCc1nc(C#N)c(N2CCCC2)o1 | . | i
Cc1nn(Cc2ccccc2)c(Cl)c1C(=O)OCc1nnc(-c2ccc(Cl)cc2)o1 | -6.1 | -6.1*
O=C(CSc1nnc(-c2ccccn2)n1Cc1ccco1)c1ccc(Cl)cc1 | . | i
NC(=O)CSc1oc(-c2ccco2)nc1S(=O)(=O)c1ccc(Br)cc1 | . | i
CC(C)(Oc1ccc(Cl)cc1)C(=O)O | 0.32 | i
COCCN(C(=O)CCC(=O)Nc1cc(C)on1)C(C(=O)NC1CCCC1)c1ccc(C(C)C)cc1 (centres undefined) | 1 | i
Cc1ccc(N/C=C/C(=O)c2cccs2)cc1C | . | i
O=C(NCC(c1ccco1)N1CCc2ccccc2C1)c1ccc(F)cc1 (centres undefined) | -5.7 | -5.7*
CN(C)c1ccc(C(c2ccc(N(C)C)cc2)c2ccc([N+](=O)[O-])cc2)cc1 | -6.6 | -6.6*
CC(C)(C)OC(=O)N1CCC[C@H]1C(=O)N/N=C/c1ccc2ncccc2c1 | . | i
COc1ccc(CNCc2ccncc2)c(OC)c1 | 1.5 | i
Cc1cc(=O)[nH]c(SCC(=O)N2CCCc3ccccc32)n1 | -6.2 | -6.2*
COc1ccc(Cc2nc3ccc(C(=O)NCCCSC)cc3o2)cc1OC | . | i
O=c1c(-c2ccccc2)nnc2sc(COc3ccc(Br)cc3)nn12 | 0.16 | i
O=C(NC1CCCCC1)C1CC=CCC1C(=O)OCC(Cl)=C(Cl)Cl (centres undefined) | -5.5 | -5.5*
CCOC(=O)/C(=C\c1ccc(Cl)cc1)c1nc2sc(C)c(C)c2c(=O)[nH]1 | -6.9 | -6.9*

Screening data deposited in PubChem BioAssay by Johns Hopkins Ion Channel Center.
